High-throughput results from PubChem BioAssay.
Tau fil binding: qHTS Assay for Tau Filament Binding | recombinant tau filaments, thioflavin S fluorescence, 15 h; filaments grown with octadecylsulfate alongside compound | Potency, µM (series often up to 57.1 µM), without a hit: at the highest dose activity change, negative = inhibition | 71,000 compounds, 2% hits;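 note: % is set by controls: 0 for no effect and ±100 for the full control effect; actives lower thioflavin S fluorescence by blocking filaments or displacing dye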
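Read-out: ThS fluorescence, 450 nm excitation/510 nm emission; lower signal marks blocked filament formation or displaced dye. Tau at 1 uM with 30 uM ODS, 10 uM ThS, 5 mM DTT, 100 mM NaCl, 10 mM HEPES pH 7.4; 15 h, 37 C.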
15-hLO inh: qHTS Assay for Inhibitors of 15-hLO (15-human lipoxygenase); Polyunsaturated fatty acid lipoxygenase ALOX15 (Homo sapiens), P16050; purified 15hLO-1, xylenol orange hydroperoxide absorbance; Potency, µM (top dose mostly 57.1 µM), without a hit: at the highest dose activity change, negative = inhibition, most hits filed as inhibitors; 74,000 compounds, 1.4% hits; AID 887, 2007; note: % is set by controls: 0 for no effect and ±100 for the full control effect; nearly all actives have a fitted effect of over 55% in size
Target sequence (P16050 whole entry, looked up): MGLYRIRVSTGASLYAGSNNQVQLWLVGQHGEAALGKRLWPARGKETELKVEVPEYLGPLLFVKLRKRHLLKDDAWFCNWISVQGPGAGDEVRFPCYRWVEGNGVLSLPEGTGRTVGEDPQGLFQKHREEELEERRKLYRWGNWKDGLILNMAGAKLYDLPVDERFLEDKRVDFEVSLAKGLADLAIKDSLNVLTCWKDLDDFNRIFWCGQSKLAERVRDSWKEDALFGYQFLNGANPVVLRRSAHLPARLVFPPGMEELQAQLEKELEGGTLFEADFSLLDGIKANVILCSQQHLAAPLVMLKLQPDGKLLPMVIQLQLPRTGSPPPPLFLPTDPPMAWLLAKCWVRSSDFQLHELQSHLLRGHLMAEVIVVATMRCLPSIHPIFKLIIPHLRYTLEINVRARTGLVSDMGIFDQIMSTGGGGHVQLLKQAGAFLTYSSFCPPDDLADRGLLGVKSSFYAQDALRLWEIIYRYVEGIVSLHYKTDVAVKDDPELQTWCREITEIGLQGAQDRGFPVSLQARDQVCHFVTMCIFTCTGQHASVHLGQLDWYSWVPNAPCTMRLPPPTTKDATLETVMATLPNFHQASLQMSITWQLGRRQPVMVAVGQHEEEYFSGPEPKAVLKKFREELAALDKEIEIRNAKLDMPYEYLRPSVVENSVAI
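Purified human 15hLO-1 (40 nM) in 25 mM Hepes pH 7.5, 0.01% Triton X-100, preincubated 15 min RT with compound, then 50 uM arachidonic acid for 6 min. Hydroperoxide read by ferrous/xylenol orange, 30 min; 573/405 nm absorbance ratio gave progress.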
USP2a inhib: qHTS Assay for Inhibitors of Ubiquitin-specific Protease USP2a; Ubiquitin carboxyl-terminal hydrolase 2 (Homo sapiens), O75604; USP2a enzymatic assay, qHTS inhibition; Potency, µM (titrated, usually from 38.3 µM), without a hit: at the top dose activity change, negative = inhibition, actives largely listed as inhibitors; 60,000 compounds, 0.1% hits; AID 927, 2007; note: nearly all actives have a fitted effect of over 60% in size
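USP2 core (20 nM final) was preincubated with compound for 30 min at RT in 20 mM Tris-HCl pH 8.0, 2 mM CaCl2, 2 mM beta-mercaptoethanol; Ub-PLA2 (20 nM) plus NBD C6-HPC (20 uM) then added, fluorescence read after 2.5 h.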
Hsp90 Hop PPI: qHTS Assay for Disrupters of an Hsp90 Co-Chaperone Interaction. AlphaScreen TPR2A-His6 binding biotin-Hsp90 C-terminal peptide. Potency, µM (highest dose often 57 µM), inactives show top-dose activity change, negative = inhibition. 71,000 compounds, 0.44% hits. Hsp90 C-terminal peptide / TPR2A (Hop) interaction, human. AID 595, 2007; active = well fitted curve in either direction with a large enough effect; inconclusive = small, poorly fitted or top-dose-only effect, or another doubt; note: % is set by controls: 0 for no effect and ±100 for the full control effect
GBA activity: Glucocerebrosidase; AID 360, 2006; 48,000 compounds, 1.1% hits; Lysosomal acid glucosylceramidase (Homo sapiens), P04062; purified enzyme, resorufin glucoside fluorescence (screen aimed at inhibitors), 20 min; Potency, µM; in the data active = potency below about 15 µM; inconclusive = mostly about 16 µM to 33 µM;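 note: the screen sought inhibitors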
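Normal human glucocerebrosidase (0.2 nM final) was assayed with resorufin β-D-glucopyranoside (30 uM final) in 50mM citric acid/KH2PO4, 10mM sodium taurocholate, 0.01% tween-20, pH 5.9. Compounds were titrated; fluorescence (Ex 548, Em 600) read after 20 min at RT.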
PK Bst: Pyruvate Kinase. purified pyruvate kinase, luminescence ATP production; ribose 5-phosphate activator present at AC10. Potency, µM. 51,000 compounds, 1.2% hits. AID 361, 2006; in the data active = potency below about 11 µM; inconclusive = mostly about 12 µM to 25 µM;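 the screen sought inhibitors and activators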;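 note: scaled between full activation by ribose 5 phosphate and full inhibition by luteolin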
* hit, by the source's call; i = inactive; ? = inconclusive; · = no result given; [ ] = another dose, or the depositor's remark. Compounds with a hit are over-represented: about 4.6% of the library has one in this group of screens. Unless noted, calls come from the whole dose curve; as a rule, active = well fitted curve in the direction sought with a large enough effect; inconclusive = small, poorly fitted or top-dose-only effect, or another doubt; inactive = no such curve, though single readings can be large; an effect the other way counts as inactive or inconclusive. Potency is the fitted concentration of half-maximal effect.

SMILES	Tau fil binding	15-hLO inh	USP2a inhib	Hsp90 Hop PPI	GBA activity	PK Bst
COc1ccccc1-c1nn2c(-c3ccco3)nnc2s1	·	·	·	·	·	8.2*
N=c1n(CCO)c2ccccc2n1Cc1ccccc1Cl	109%	1%	25%	-4%	>77	>57
CCOC(=O)c1c(N)sc2c1CCCC2	10%	?	6%	-5%	>77	>57
Cc1cccc(-n2c(SCc3cc(=O)n4ccsc4n3)nc3ccccc32)c1	6%	13µM*	33%	-15%	>77	>57
CCOc1ccc2cc(S(=O)(=O)N3CCOCC3)ccc2c1	16%	-22%	5%	-5%	>77	>57
Cc1sc2ncnc(SC(C)C#N)c2c1C (stereo unspecified)	-9%	4%	3%	?	>77	>57
Cc1ccc(N(C(C)C(=O)Nc2ccc(S(=O)(=O)N3CCOCC3)cc2)S(C)(=O)=O)cc1 (stereo unspecified)	-5%	-10%	31%	-3%	>77	>57
Cc1ccc(Nc2c3c(nc4ncnn24)CCC3)cc1	16%	5%	-4%	-4%	>77	·
CN(C)c1ccc(NC(=O)c2sc(SCC(=O)Nc3nccs3)nc2N)cc1	·	·	·	·	·	10*
COc1ccc(CC(NC(C)=O)C(=O)NC2CCN(c3nc(C)cc(C)c3C#N)CC2)c(OC)c1 (stereo unspecified)	14%	25µM*	25%	1%	>77	>57
COc1ccc(-c2noc(C3CCCN(C(=O)CCc4ccccc4)C3)n2)cc1 (stereo unspecified)	0%	-12%	4%	18%	>77	>57
CCCCC(CC)Cn1c2nc3ccccc3nc2c2c(=N)oc(C)nc21 (stereo unspecified)	2.5µM*	-10%	7%	0%	>77	>57
Cc1csc(SCC(=O)c2cc(C)n(Cc3cccs3)c2C)n1	18%	-4%	-5%	1%	>77	3.2*
O=C1CS/C(=N\C(=O)N2c3ccccc3Sc3ccccc32)N1	3.2µM*	?	29%[7.66 µM]	-13%[11 µM]	·	·
O=C(CSCc1ccccc1)N1CCN(C(=O)c2ccco2)CC1	2%	-3%	13%	-2%	>77	>57
O=C(Oc1cccc2cccnc12)c1ccc2c(c1)OCCO2	-15%	-14%	12%	-11%	>77	10*
Cc1ccc(-n2c(C)cc(C3N=C(N)Nc4nc5ccccc5n43)c2C)c(C)c1 (stereo unspecified)	176%	-29%	5%	-16%	?	>57
O=C(c1cccs1)N1CCN(C(=O)c2ccco2)c2ccccc2C1	-7%	1%	6%	3%	>77	>57
O=C(NCCOc1ccccc1)c1ccc2c(c1)OCO2	3%	-3%	4%	2%	>77	8.1*
COC(=O)c1sccc1NC(=O)Cn1nnc(-c2ccc(C)cc2)n1	352%	-18%	4%	-4%	15*	>57
N=c1n(CCN2CCOCC2)c2ccccc2n1CC(=O)c1ccc(Cl)c(Cl)c1	151%	-12%	10%	-4%	·	3.1*
Cc1cc(O)c2c(c1)C(=O)c1cccc(O)c1C2=O	-19%	-25%[25.6 µM]	34%	-9%	·	·
C=Cc1c(C)c2cc3[nH]c(cc4nc(cc5nc(cc1[nH]2)C(C)=C5CCC(=O)O)C(CCC(=O)O)=C4C)c(C)c3C=C	5µM*	?	-8%	?	·	·
O=C(O)c1ccc(-c2ccccc2Cl)o1	-7%	4%	4%	-1%	>77	>57
O=C(Cn1cnc2c(nnn2-c2ccccc2)c1=O)NCC1CCCO1 (stereo unspecified)	0%	13%	·	7%	·	·
SMILES	Tau fil binding	15-hLO inh	USP2a inhib	Hsp90 Hop PPI	GBA activity	PK Bst
Cc1ccc2nc(-c3ccc(NC(=O)c4ccco4)cc3)[nH]c2c1	i	-5%	18%	-18%	?	7.2*
CC(C)(C)n1ncc2c(=O)n(Cc3ccc(Cl)cc3Cl)cnc21	9%	-9%	-4%	8%	>77	2.9*
Cc1ccccc1-c1nccc(-n2ccnc2)n1	2%	?	-10%	-6%	·	·
Cc1ccc2c(CC(=O)OCc3csc(C)n3)coc2c1	-2%	-12%	10%	8%	>77	>57
CCOc1ccc(OCC)c(NC(=O)CC2Oc3ccccc3NC2=O)c1 (stereo unspecified)	i	6%	·	-4%[2.3 µM]	·	·
COc1cc(C2C(C#N)=C(N)Oc3c2oc(CO)cc3=O)ccc1OC(C)C (stereo unspecified)	-12%	20µM*	-7%	-13%	>77	>57
CCc1ccc(CNc2ccc(N3CCN(C(C)=O)CC3)cc2)cc1	13µM*	16µM*	22%	?	12*	>57
CCCCn1c(SCC(=O)N2CCOCC2)nnc1-c1cccs1	5%	4%	0%	0%	>77	>57
COc1ccc2[nH]cc(CCNc3ncncc3-c3ccc(N(C)C)cc3)c2c1	25µM*	-2%	-9%	?	·	·
COc1ccc(C2=C(C)CC(C)(C)NC2=O)cc1OC	1%	7%	-1%	1%	>77	>57
Nc1c2c(nc3ccccc13)N(c1ccccc1)CC2	·	·	·	·	·	>11
CN(C)c1oc(-c2ccc(OCc3ccc(Cl)cc3)cc2)nc1C#N	23%	-6%	-5%	-9%	>77	0.25*
COc1ccc(CNC(=O)Nc2cccs2)cc1OC	2%	-27%	11%	-3%	>77	>57
COCc1nnc(NC(=O)CCc2ccccc2)s1	75%	2%	2%	-11%	>77	>57
CC(=O)Nc1nc(C)nc(-c2ccccc2)c1C(C)=O	-6%	3%	-10%	-4%	>77	>57
Cc1csc(NC(=O)c2sc3nc(-c4cccs4)ccc3c2N)n1	228%	?	41%	?	>77	7.4*
C=C(C)CSc1nc(N)c(C#N)c(-c2ccc(C)cc2)c1C#N	208%	32µM*	9%	?	>77	>57
CCOC(=O)C1=C(C)NC(C)=C(C(=O)OCC)C1C(=O)OCC(=O)N1CCCCC1CC (stereo unspecified)	-2%	8%	3%	0%	>77	>57
CC(=O)c1c(C)nc(-c2ccc(Cl)cc2)nc1N=CN(C)C	25µM*	-7%	-2%	1%	>77	?
COC(=O)c1c(NC(=O)CN2CCC(C(N)=O)CC2)c2c(C)cccc2n1C	-12%	-1%	29%	-2%	>77	>57
Cc1c(NC(=O)c2cc(-n3cnnc3)ccc2Cl)cccc1-c1nc2ccccc2o1	192%	-7%	28%	-5%	>77	5.7*
O=C(O)c1sccc1S(=O)(=O)Nc1ccccc1N1CCCCC1	·	-1%	·	·	·	·
Cc1ccc2cc(C#N)c(N3CCCN(C(=O)C4CCCO4)CC3)nc2c1 (stereo unspecified)	12%	-14%	-9%	-2%	>77	>57
CCOC(=O)c1sc(-c2ccccc2)cc1N	-17%	1%	-19%	26%	>77	i
CN1CCc2c(sc3c2c(=O)n(-c2ccccc2)c2nnc(SCc4ccccc4F)n32)C1	13µM*	?	9%	-10%	>77	>57
c1ccc2c(c1)CCCC2NC1=NCCC1 (stereo unspecified)	0%	6%	-16%	-1%	>77	>57
Cc1cc2n(n1)C(c1ccco1)Nc1ccccc1-2 (stereo unspecified)	23%	?	18%	11%	>77	9.5*
